Compounds with a hit are over-represented: about 3.9% of the library has one in this group of screens.
D1 agonist – Allosteric Agonists of the Human D1 Dopamine Receptor: qHTS | D(1A) dopamine receptor (Homo sapiens), P21728 | HEK293 T-REx D1 cells, calcium flux, agonist mode | activation, % at 2 µM | actives 1% (n = 360,000); in the data active = activation above about 30%; also: 0% is about no effect
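Inducible HEK293 T-REx D1 cells, force-coupled to calcium signalling, were plated at 4000 cells/well with tetracycline and held overnight at 30 C. After no-wash calcium dye loading, compound-evoked calcium rise over 180 s flagged agonists.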
D1 potentiator – Potentiators of Human D1 Dopamine Receptor: qHTS; HEK293 TREx D1 cells, calcium flux, dopamine EC20 potentiation; potentiation, % at 10 µM; actives 0.036% (n = 360,000); in the data active = potentiation above about 30%; also: 0% is about no effect
USP2a block – qHTS Assay for Inhibitors of Ubiquitin-specific Protease USP2a Using CHOP2 as the Reporter; Ubiquitin carboxyl-terminal hydrolase 2 (Homo sapiens), O75604; USP2 core, Ub-CHOP2 coupled fluorogenic reporter, 485/531; Potency, µM (doses to about 38.3 µM), for the others: top-dose activity change, negative = inhibition, most hits filed as inhibitors; actives 0.01% (n = 330,000);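 also: potency is read from the fitted curve at half-maximal effect; plate controls were DMSO wells for no effect and full inhibition by NEM control for full effect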
Target sequence (O75604 whole entry, looked up): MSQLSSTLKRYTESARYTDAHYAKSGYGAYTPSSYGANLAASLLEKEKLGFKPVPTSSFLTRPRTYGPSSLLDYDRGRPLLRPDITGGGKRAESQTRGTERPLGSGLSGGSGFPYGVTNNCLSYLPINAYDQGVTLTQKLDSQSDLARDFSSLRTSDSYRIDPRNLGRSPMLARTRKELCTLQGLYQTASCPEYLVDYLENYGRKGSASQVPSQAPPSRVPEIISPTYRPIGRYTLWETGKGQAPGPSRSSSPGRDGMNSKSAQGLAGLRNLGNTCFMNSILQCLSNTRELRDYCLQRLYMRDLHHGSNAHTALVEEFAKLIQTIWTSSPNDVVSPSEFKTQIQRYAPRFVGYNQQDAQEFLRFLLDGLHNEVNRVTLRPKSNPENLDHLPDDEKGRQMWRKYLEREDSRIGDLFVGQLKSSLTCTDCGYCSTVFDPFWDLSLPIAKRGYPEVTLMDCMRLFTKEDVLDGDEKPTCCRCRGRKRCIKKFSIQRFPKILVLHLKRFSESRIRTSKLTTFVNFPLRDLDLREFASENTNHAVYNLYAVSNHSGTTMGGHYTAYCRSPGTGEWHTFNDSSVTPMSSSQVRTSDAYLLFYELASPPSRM
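USP2 core (10nM final) preincubated 30min RT with compound in 20mM Tris-HCl pH 8.0, 2mM CaCl2, 2mM beta-mercaptoethanol, 0.05% CHAPS; 25nM Ub-CHOP2 plus 25nM reporter substrate added, fluorescence (Ex485/Em531) read after 60min.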
D1 antagonist – Antagonist of Human D 1 Dopamine Receptor: qHTS | D(1A) dopamine receptor (Homo sapiens), P21728 | HEK293 TREx D1 cells, calcium flux, dopamine EC80; hits give low values | activity change, negative = inhibition, % at 10 µM | actives 3.2% (n = 360,000) | AID 504652, 2011; in the data active = activity change below about -30%; also: % is scaled to controls: 0 for no effect and ±100 for the full control effect
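Antagonism measured as reduced calcium response to an EC80 dopamine addition following 180 s compound pre-read; cells were inducible HEK293 Trex D1 plated overnight at 30 C, read kinetically at 1 cycle/sec.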
GALK inhibitor – qHTS Assay for Inhibitors of Human Galactokinase (GALK) | AID 1868, 2009 | actives 0.007% (n = 270,000) | P51570 | Potency, µM (top dose mostly 57.5 µM), inactives show at the top dose activity change, negative = inhibition, hits mostly inhibitors | Purified GALK, Kinase-Glo residual ATP luminescence; also: potency is read from the fitted curve at half-maximal effect; % is scaled to controls: 0 for no effect and ±100 for the full control effect
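Human GALK (5 nM) with 35 uM ATP and 100 uM galactose in 20 mM HEPES pH 8.0, 5 mM MgCl2, 60 mM NaCl, 1 mM DTT, 0.01% BSA. After 1 h at room temperature, leftover ATP was read by Kinase-Glo Plus luminescence.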
Eya2 phos inh – qHTS Assay for Inhibitors of the Phosphatase Activity of Eya2 | actives 0.006% (n = 330,000) | AID 488837, 2010 | Protein phosphatase EYA2 (Homo sapiens), O00167 | recombinant Eya2, OMFP fluorescence dephosphorylation (OMFP is methylfluorescein phosphate) | Potency, µM (titrated, usually from 76.9 µM), for inactives: at the highest dose activity, negative = inhibition, actives largely listed as inhibitors; also: potency is read from the fitted curve at half-maximal effect; % is scaled to controls: 0 for no effect and ±100 for the full control effect
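Eya2 protein (added as 0.2 uM solution) was preincubated with compound for 10 min at ambient temperature in 50 mM HEPES pH 7.5, 50 mM NaCl, 5 uM MgCl2, 0.05% BSA, 1 mM DTT. OMFP (added at 50 uM) then reacted 10 min; fluorescence read at 485/525 nm.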
Active calls of the source: *; u = inconclusive; x = no result shown; ! = not confirmed by another sample. Unless noted, calls follow the shape of the dose curve; as a rule, active = well fitted inhibition curve with a large enough effect; inconclusive = small, poorly fitted or top-dose-only effect, or effect the other way; inactive = flat fitted curve, though single readings scatter.

SMILES	D1 agonist	D1 potentiator	USP2a block	D1 antagonist	GALK inhibitor	Eya2 phos inh
CCc1ccc(OCC(O)CN2CCN(c3ccccn3)CC2)cc1 (configuration not stated)	-3	0	-4%	-9	5%	-12%
COCCNC(=O)CSCc1c(F)cccc1Cl	2	-7	-11%	-44*	0%	-4%
CCn1cc(Cl)c(C(=O)Nc2ccc3c(c2)OCCO3)n1	2	-2	1%	2	11%	-7%
CCCCN(C(=O)c1oc2ccc(OCC)cc2c1C)c1c(N)n(CC(C)C)c(=O)[nH]c1=O	0	-16	2%	-32*	x	-1%
CC(C)(C)NC(=O)c1oc2ccccc2c1COc1ccccc1	31*	6	1%	7	0%	-8%
CC(C)(C)CC(C)(C)c1ccc(OCC(=O)Nc2ccc(S(=O)(=O)Nc3ncccn3)cc2)cc1	0	1	x	-15	x	x
CCCc1nc(C(C)(C)O)c(C(=O)O)n1Cc1ccc(-c2ccccc2-c2nn[nH]n2)cc1	0	0	8%	-43*	0%	10%
Cc1nn(CC(=O)O)c(C)c1[N+](=O)[O-]	3	-4	0%	7	-3%	-5%
COc1ccc(NC(=O)Nc2cccc([N+](=O)[O-])c2)cc1Cl	20	-20	2%	-57*	-2%	2%
CCCc1cc(C(=O)N2CCN(c3ccccc3C)CC2)cs1	2	-10	0%	-43*	-5%	5%
CN1CCN(c2ncc3c(n2)CCN(Cc2ccc(Br)s2)C3)CC1	9	-1	x	-41*	x	x
Cc1ccc(NC(=O)Cn2nc([N+](=O)[O-])c(Br)c2C)cc1C	9	-5	2%	-33*	x	-3%
CCOC(=O)C1=C(C)NC(C)=C(C(=O)OCC)C1c1ccc(O)cc1	0	-7	1%	-36*	-3%	13%
O=C(NCc1ccco1)C1CCN(C(=O)c2cc3sccc3n2Cc2ccc(F)cc2)CC1	12	-4	-2%	-32*	-3%	-30%
CCC(=O)Nc1cccc(NC(=O)c2ccc(C)c([N+](=O)[O-])c2)c1	1	-6	5%	-14	-1%	8%
CC1(C)C(=O)OC(c2ccc([N+](=O)[O-])cc2)C(C)(C)C1=O (configuration not stated)	7	0	0%	-32*	-1%	-22%
CCOc1ccccc1CN1CCC(Oc2cccc(C(=O)NCCOC)c2)CC1	3	-8	-2%	-48*	-2%	u
CCNC(=S)N1CCN(c2nc(-c3ccc(F)cc3)cs2)CC1	3	-5	-7%	4	-2%	-15%
COc1cccc(-c2csc(N3CCN(C(=S)Nc4ccccc4C)CC3)n2)c1	1	-3	2%	-33*	2%	-2%
Cc1ccc(NC(=S)NCCSc2ccc(Cl)cc2)c(C)c1	22	-6	-9%	-33*	2%	-8%
O=C1c2oc3ccccc3c(=O)c2C(c2ccc(Br)cc2)N1c1ccccn1 (configuration not stated)	1	2	x	0	x	x
COc1ccc(NC(=O)Nc2ccc3c(c2)N(C)C(=O)CS3)cc1OC	5	-2	3%	-18	-1%	-6%
Cc1c(Cl)cccc1NC(=S)NC1CCN(Cc2ccccc2)CC1	15	-6	2%	-33*	-1%	-3%
CCOC(=O)N1CCc2c(sc(NCc3cc(OC)ccc3OC)c2C(=O)Nc2cc(OC)ccc2OC)C1	2	-2	x	8	x	x
Cc1cc([N+](=O)[O-])nn1CCCC(=O)Nc1ccc(Cl)cc1Cl	0	-7	1%	-39*	1%	6%
SMILES	D1 agonist	D1 potentiator	USP2a block	D1 antagonist	GALK inhibitor	Eya2 phos inh
Cc1csc2nc(CNS(=O)(=O)c3ccc4c(c3)OCCO4)cn12	6	-6	1%	-2	3%	-27%
N#C/C(=C\c1ccc(N2CCOCC2)o1)C(=O)NC1CCCCC1	69*	-4	u	-3	3%	26%
COc1cc(OCC(=O)NC(C)C)cc2c1C(=O)O[C@@H](C)CCCC(=O)CCCCC2	0	-1	3%	0	-1%	-1%
O=C(CSc1nc(=O)n(Cc2ccncc2)c2c1CCC2)Nc1ccc(F)cc1F	-2	-1	x	x	x	x
CCOc1ccc(NC(=O)c2cc3c(C)nn(-c4ccccc4)c3s2)cc1	9	5	x	21	x	x
CCc1ccc(CNc2ccc(N3CCN(C(C)=O)CC3)cc2)cc1	34*	0	0%	-14	1%	10%
Cc1c(Cl)cccc1NC(=O)CCCn1nc([N+](=O)[O-])cc1C	2	2	3%	-9	12%	9%
Cc1ccc(S(=O)(=O)N2CCCOC2CNC(=O)C(=O)NCCc2c[nH]c3ccccc23)cc1 (configuration not stated)	1	-13	0%	-36*	0%	2%
COc1ccc2oc(C(=O)OCC(=O)NC3CCCC3)c(C)c2c1	3	-3	-2%	-37*	0%	4%
COCCCN=C1NN=C(c2cc(C)n(-c3ccccc3)c2C)CS1	1	5	-1%	-19	x	-1%
NC(=O)C[n+]1cccc(CNC(=O)c2ccc(OC(F)F)cc2)c1	1	4	0%	-30*	12%	4%
N#C/C(=C\c1ccc(-c2ccccc2C(=O)O)o1)c1nc2ccccc2[nH]1	38*	-1	6%	-3	-6%	10%
CCOC(=O)N1CCN(c2ccc(S(=O)(=O)N(Cc3ccccc3)Cc3ccccc3)cn2)CC1	27	-6	2%	-31*	1%	-3%
O=C(Nc1ccccn1)NC1CCS(=O)(=O)C1 (configuration not stated)	1	-3	2%	-34*	4%	-2%
CCN1CCN(c2ncc3c(n2)CCN(Cc2ccc(C)s2)C3)CC1	0	-1	x	-32*	x	x
O=C(O)CCCN1C(=O)NC2NC(=O)NC21 (configuration not stated)	1	-5	-2%	-31*	-3%	3%

Source: PubChem (National Center for Advancing Translational Sciences (NCATS))
